Assay [1] can be described thus: qHTS assay to identify small molecule antagonists of the vitamin D receptor (VDR) signaling pathway - cell viability counter screen (AID 743225; active = well fitted curve in the direction sought with a large enough effect in the repeat runs; an effect the other way counts as inactive or inconclusive; note: nearly all actives have a fitted effect of over 50% in size; note: potency is the fitted concentration of half-maximal effect). In a few lines: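 VDR-bla HEK 293T cells, 4 h pre-incubation at 37C, then compound plus 1-alpha,25-dihydroxyvitamin D3 (3 nM final) for 16 h. After the beta-lactamase FRET read, CellTiter-Glo was added to the same wells; luminescence after 30 min at room temperature.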

A short description of assay [2]: qHTS assay to identify small molecule agonists of the NFkB signaling pathway (AID 1159509; active = well fitted curve in the direction sought with a large enough effect in the signal ratio in the repeat runs, not every such curve was filed as active; the % refers to the signal ratio; note: series mostly up to about 61 µM). In a few lines: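 NFkB-bla ME-180 cells carry a beta-lactamase reporter under an NF-kB response element. They were plated overnight, then exposed to compounds for 5 h at 37 C. Read-out is LiveBLAzer FRET after 1.5 hr at room temperature (405 nm excitation; 460/530 nm emission).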

Assay [3] in a line: qHTS assay to identify small molecule agonists of the NFkB signaling pathway - cell viability counter screen (AID 1159515). Note: nearly all actives have a fitted effect of over 55% in size. Note: potency is the fitted concentration of half-maximal effect. In a few lines:
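NFkB-bla ME-180 cells, 2,000/well, plated overnight at 37 C; compound added for 5 hr at 37 C. Viability read in the same wells as the bla reporter, by CellTiter-Glo luminescence after 30 min at room temperature.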

Assay [4] is described as follows: qHTS assay to identify small molecule agonists of the endoplasmic reticulum stress response signaling pathway (AID 1159516; active = well fitted activation curve with a large enough effect in the signal ratio in the repeat runs, not every such curve was filed as active; the % refers to the signal ratio). In a few lines: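 CellSensor ESRE-bla HeLa cells, 1,500 per well, plated overnight, then exposed to compounds for 5 hr at 37 C. Beta-lactamase reporter read with LiveBLAzer B/G FRET substrate after 2 hr at room temperature, 405 nm excitation, 460 and 530 nm emission.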

Assay [5] can be described thus: qHTS assay to identify small molecule agonists of the endoplasmic reticulum stress response signaling pathway - cell viability counter screen (AID 1159517). Note: nearly all actives have a fitted effect of over 50% in size. Note: potency is the fitted concentration of half-maximal effect. In a few lines: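 HeLa cells carrying an ESRE-driven beta-lactamase reporter receive compound for 5 hr at 37 C. Cell viability is then gauged with CellTiter-Glo by luminescence, 30 min at room temperature.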
Assay [6] in a line: qHTS assay to identify small molecule antagonists of the retinoid-related orphan receptor gamma (ROR-gamma) signaling pathway - cell viability counter screen (AID 1159520; active = well fitted curve in the direction sought with a large enough effect in the repeat runs; an effect the other way counts as inactive or inconclusive; note: nearly all actives have a fitted effect of over 50% in size; note: potency is the fitted concentration of half-maximal effect). In a few lines: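 Cytotoxicity was read from cellular ATP (CellTiter-Glo luminescence) after 16 hr at 37 C with 1 uM doxycycline induction. The inducer was added 2 hr after compound transfer to Tet-on ROR gamma CHO cells.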

Assay [7] has as its target Nuclear receptor ROR-gamma (Homo sapiens) (UniProt P51449). Description: qHTS assay to identify small molecule antagonists of the retinoid-related orphan receptor gamma (ROR-gamma) signaling pathway (AID 1159521; active = well fitted curve in the direction sought with a large enough effect in the repeat runs; an effect the other way counts as inactive or inconclusive; note: nearly all actives have a fitted effect of over 50% in size; note: potency is the fitted concentration of half-maximal effect). In a few lines:
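Tet-on RORγ CHO cells carrying a ROR response element–luciferase reporter were pretreated with compounds for 2 h, then induced with 1 uM (final) doxycycline hyclate for 16 h at 37 C. Antagonism was read as decreased ONE-Glo luminescence.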

Assay [8] in a line: qHTS assay to identify small molecule agonists of the AP-1 signaling pathway - cell viability counter screen (AID 1159525). Note: nearly all actives have a fitted effect of over 55% in size. Note: potency is the fitted concentration of half-maximal effect. In a few lines:
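Luminescent ATP readout (Cell Titer Glo, 30 min RT), normalised to DMSO and tetra n-octyl ammonium bromide controls. Cells were ME-180 AP-1-bla in 0.5% dialyzed FBS Opti-MEM, with a 5 h, 37 °C compound exposure.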

Assay [9] is described as follows: qHTS assay to identify small molecule agonists of the AP-1 signaling pathway (AID 1159526).
Assay [10] addresses Retinoic acid receptor RXR-alpha (Homo sapiens) (UniProt P19793). Description: qHTS assay to identify small molecule agonists of the RXR signaling pathway (AID 1159527). Note: nearly all actives have a fitted effect of over 35% in size. Note: potency is the fitted concentration of half-maximal effect. In a few lines: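 GeneBLAzer RXR-alpha-UAS-bla HEK 293T cells in medium with 2% charcoal-stripped FBS, pre-incubated 5 hr at 37 C, then exposed to compounds 16 hr. Beta-lactamase reporter read by FRET substrate, 2 hr room temperature, 460/530 nm emission.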

“And” between values parts separate entries of the source, which are not always exact repeats. Equal values may be shown once. Inconclusive results are not listed. Where a structure was tested more than once in an assay, its records may differ in their call. The source made the active and inactive calls. Unless noted, calls come from the whole dose curve.

Sequence of Retinoic acid receptor RXR-alpha (Homo sapiens) (P19793 whole entry, looked up): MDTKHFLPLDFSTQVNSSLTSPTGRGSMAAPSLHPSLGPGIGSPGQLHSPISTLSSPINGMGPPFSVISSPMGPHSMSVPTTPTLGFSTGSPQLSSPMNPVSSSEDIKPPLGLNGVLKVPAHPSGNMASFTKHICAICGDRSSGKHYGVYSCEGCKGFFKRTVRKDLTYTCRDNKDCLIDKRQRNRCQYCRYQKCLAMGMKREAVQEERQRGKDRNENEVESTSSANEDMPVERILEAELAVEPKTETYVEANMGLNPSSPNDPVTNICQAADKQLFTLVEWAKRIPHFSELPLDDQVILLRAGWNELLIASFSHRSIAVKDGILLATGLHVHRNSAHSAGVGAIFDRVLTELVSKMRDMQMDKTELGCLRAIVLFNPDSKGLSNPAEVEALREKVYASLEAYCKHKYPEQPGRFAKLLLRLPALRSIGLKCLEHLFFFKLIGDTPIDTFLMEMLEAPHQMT

For the compound `O=C(COc1ccc(Cl)cc1)N1CCN(Cc2ccc3c(c2)OCO3)CC1`, the Potency result in assay [1], in assay [3], in assay [4], in assay [5], in [6] and in [7] was “inactive” throughout. The Potency entry in assay [8] is “inactive”. The result in assay [2] and in assay [9] was inactive.
On to `O=C(/C=C/c1ccccc1)OCc1ccccc1`, for which the Potency result in assay [1], in assay [3], in assay [4], in assay [5], in assay [6] and in assay [7] was “inactive” throughout. Also, the Potency entry in assay [8] was “inactive”. The call in [2] and in [9] was inactive.
Take `CCC(C)CO` (configuration not stated): the Potency entry in [1], in assay [3], in assay [4], in assay [5], in assay [6] and in [7] was “inactive” throughout. The Potency entry in assay [8] and in [10] was “inactive” each time. Besides, the result in [2] and in assay [9] was inactive.
Consider `O=Cc1ccccc1O`, for which the Potency result in assay [1], in assay [3], in assay [4], in assay [5], in assay [6] and in assay [7] was “inactive” throughout. The Potency result in [8] and in assay [10] was “inactive” throughout. Further, the call in [2] and in [9] was inactive.
Regarding `COC(=O)CCC(=O)OC`, the Potency result in assay [1], in assay [3], in [4], in assay [5], in assay [6] and in [7] was “inactive” throughout. Also, the Potency result in assay [8] and in assay [10] was “inactive” throughout. Moreover, the outcome in assay [2] and in [9] was inactive.
As for `C[Si](C)(C)O[Si](C)(C)C`, the Potency result in [1], in [3], in assay [4], in [5], in [6] and in assay [7] was “inactive” throughout. Besides, the Potency entry in [8] and in [10] was “inactive” throughout. Besides, the compound was classed as inactive in assay [2] and in assay [9].
For `CCCCC(CC)COC(=O)c1ccc(N(C)C)cc1` (configuration not stated), the Potency entry in [1], in assay [3], in assay [4], in [5], in [6] and in [7] was “inactive” each time. Besides, the Potency entry in [8] and in [10] was “inactive” in each case. For the same compound, the compound was classed as inactive in assay [2] and in assay [9].
As to `O=CCc1ccccc1`, the Potency result in assay [1], in assay [3], in [4], in [5], in [6] and in assay [7] was “inactive” each time. Further, the Potency result in assay [8] and in [10] was “inactive” each time. The compound was classed as inactive in assay [2] and in assay [9].
As to `CCCCCCCCCCCO`, the Potency entry in assay [1], in assay [4], in assay [5], in assay [6], in assay [7] and in assay [8] was “inactive” throughout. Besides, the compound was called inactive in assay [2] and in [9]. Besides, the Potency result was “inactive and 49 µM (active)” in assay [3]; “inactive and 3.89 µM (active)” in [10].
For `C[C@]12CC[C@H]3[C@@H](CCC4=CC(=O)CC[C@@]43C)[C@@H]1CC[C@@H]2C(=O)CO`, the Potency entry in [1], in assay [3], in assay [4], in assay [5], in assay [6] and in assay [8] was “inactive” throughout. In addition, the compound was classed as inactive in assay [2] and in assay [9]. The Potency in [7] was 27.3 µM (active).
With `CC(C)OC=O`, the Potency entry in assay [1], in [3], in assay [4], in [5], in assay [6] and in assay [7] was “inactive” in each case. Moreover, the Potency result in [8] and in [10] was “inactive” throughout. Moreover, the result in assay [2] and in [9] was inactive.
Take `CCCc1c(OCCCCc2nn[nH]n2)ccc(C(C)=O)c1O`: the Potency result in assay [1], in assay [3], in assay [4], in assay [5], in assay [6] and in [7] was “inactive” throughout. Further, the Potency result in [8] was “inactive”. For the same compound, the compound was called inactive in assay [2] and in assay [9]. Further, in assay [10], the Potency was 54.9 µM (active) and 23.9 µM (active).
Take `CCCCOCCOCCO`: the Potency entry in [1], in assay [3], in assay [4], in assay [5], in assay [6] and in assay [7] was “inactive” in each case. The Potency entry in [8] and in [10] was “inactive” throughout. For the same compound, the call in assay [2] and in assay [9] was inactive.
Take `Cc1cccc(N(C)C(=S)Oc2ccc3ccccc3c2)c1`: in assay [1], the Potency is 15.5 µM (active) and inactive. In addition, the call in assay [2] and in assay [9] was inactive. Moreover, the Potency result in assay [3], in assay [4], in assay [5], in assay [6], in assay [7] and in assay [8] was “inactive” each time.
Consider `c1cc(-c2ccncc2)ccn1`, for which the Potency entry in [1], in assay [3], in assay [4], in assay [5], in assay [6] and in [7] was “inactive” throughout. In addition, the Potency entry in assay [8] and in assay [10] was “inactive” in each case. The result in assay [2] and in assay [9] was inactive.
In the case of `O=C(OCc1ccccc1)c1ccccc1O`, the Potency result in assay [1], in assay [3], in assay [4], in [5], in assay [6] and in assay [7] was “inactive” each time. Moreover, the Potency entry in [8] and in assay [10] was “inactive” each time. In addition, the compound was classed as inactive in [2] and in assay [9].
Consider `O=c1oc(=O)c2cc3c(=O)oc(=O)c3cc12`, for which the Potency result in assay [1], in [3], in assay [4], in assay [5], in assay [6] and in assay [7] was “inactive” each time. Moreover, the Potency entry in assay [8] is “inactive”. In addition, the result in assay [2] and in assay [9] was inactive.
For the compound `CCCCCCCCCC(=O)OC`, the Potency result in assay [1], in [3], in assay [4], in assay [5], in assay [6] and in [7] was “inactive” each time. The Potency entry in assay [8] and in assay [10] was “inactive” throughout. The call in [2] and in [9] was inactive.
Take `CCCCC(CC)COP(=O)(OCC(CC)CCCC)OCC(CC)CCCC` (configuration not stated): the Potency result in assay [1], in [3], in assay [4], in assay [5], in assay [6] and in [7] was “inactive” throughout. Besides, the Potency result in assay [8] and in assay [10] was “inactive” in each case. Further, the compound was called inactive in assay [2] and in [9].
As for `CCCCc1oc2ccccc2c1C(=O)c1cc(I)c(OCCN(CC)CC)c(I)c1`, in [2], the compound was called inactive. The Potency in assay [3] was 31.1 µM (active) and 26.8 µM (active); in assay [5], 39.2 µM (active); in assay [6] it was 43.6 µM (active); in assay [7], 19.5 µM (active) and 26.6 µM (active); in assay [8], 31.1 µM (active). The Potency entry in assay [4] and in [10] was “inactive” each time.
Take `Cc1ccc(C)c(O)c1C`: the Potency entry in assay [1], in assay [3], in assay [4], in [5], in [6] and in assay [7] was “inactive” throughout. For the same compound, the Potency entry in assay [8] is “inactive”. Moreover, the compound was classed as inactive in assay [2] and in assay [9].
Regarding `Nc1ccc(S(=O)(=O)Nc2cnc3ccccc3n2)cc1`, the Potency entry in assay [1], in [3], in [4], in assay [5], in assay [6] and in [7] was “inactive” each time. Further, the Potency entry in assay [8] and in assay [10] was “inactive” in each case. For the same compound, the compound was classed as inactive in assay [2] and in assay [9].
Regarding `CC(CCC(=O)O)(c1ccc(O)cc1)c1ccc(O)cc1`, the Potency entry in assay [1], in assay [3], in [4], in [5], in [6] and in assay [7] was “inactive” each time. The Potency result in assay [8] and in assay [10] was “inactive” each time. In addition, the call in [2] and in assay [9] was inactive.
